Results filed as inconclusive are left out. A call without a number means that no potency is given here. Activity calls are given as the source filed them. The call rests on the fitted dose curve; in most records, active means well fitted inhibition curve with a large enough effect in the repeat runs; inconclusive means weak or mixed curves; inactive means no such curve, though single readings can be large or run the other way.

A short description of the test: qHTS assay to identify small molecule antagonists of the thyroid receptor (TR) signaling pathway (AID 743065). Further: nearly all actives have a fitted effect of over 55% in size. Conditions: GH3.TRE-Luc, T3-stimulated luciferase inhibition, 23.5 h; series mostly up to 70.3 µM. An excerpt: U.S. Tox21 Program National Center for Advancing Translational Sciences [NCATS] NIH Chemical Genomics Center [NCGC] U.S. Environmental Protection Agency [EPA] National Institutes of Environmental Health Sciences [NIEHS] National Toxicology Program [NTP] U.S. Food and Drug Administration [FDA] Tox21 Assay Overview: Thyroid receptor (TR), a nuclear hormone receptor, plays an important role in development, proliferation, differentiation, metabolism, brain function, and cardiovascular system. […] To profile the Tox21 10K compound library in TR signaling, a cell-based GH3-TRE-Luc assay (GH3.TRE-Luc cell line, developed by the laboratory of Dr. Albertinka J. Murk, Wageningen University) was used to measure the inhibition of TR. GH3 (rat pituitary tumor) cells stably expressing a TR activity sensor consisting of two TR response elements and a luciferase reporter gene.
Tox21 Assay Protocol Summary: GH3.TRE-Luc cells were dispensed at 1500 cells/4 uL/well into 1536-well white solid bottom plates using a Multidrop Combi dispenser (Thermo Fisher Scientific Inc., Waltham, MA). After the assay plates were incubated at 37 C for 4 hours, 23 nL of library compound or DMSO controls was transferred to the assay plates by a pintool station (Kalypsys, San Diego, CA), followed by addition of 1 ul of T3 (1 nM, final concentration in the wells) to stimulate TR transactivation. The assay plates were incubated at 37 C for 23.5 h, and then 1 uL of CellTiter-Fluor reagent (Promega, Madision, WI) of measuring cytotoxicity was added to each well using a Bioraptr Flying Reagent Dispenser (FRD) workstation (Beckman Coulter, Indianapolis, IN, USA). The plates were incubated at 37 C and 5% CO2 for additional 30 min, and fluorescence intensity was measured by a ViewLux plate reader (PerkinElmer, Shelton, CT). For measuring luciferase reporter gene activity, 4 uL of ONE-Glo Luciferase Assay reagent (Promega) was added to each well using a Bioraptr FRD (Beckman Coulter), followed by 30 min incubation at room temperature. The luminescence intensity of plates was recorded by a ViewLux plate reader (PerkinElmer, Shelton, CT).
For orientation: In qHTS, concentration-response curves come from the screen itself.
With `Cc1ccccc1OCC(O)CO` (stereo not given), the Potency result is “inactive”.

For the compound `Cc1cc2cc3c(C)cc(=O)oc3c(C)c2o1`, the Potency result is “inactive”.

As to `O=C(O)Cc1ccc(Cl)cc1Cl`, the Potency entry was “inactive”.

For the compound `O=S(=O)(O)CCN1CCN(CCO)CC1`, the Potency result was “inactive”.

In the case of `CCCCCCCCC1CCC(=O)O1` (stereo not given), the Potency result was “inactive”.

With `CC(C)C[C@H](NC(=O)CNC(=O)[C@H](Cc1ccc(O)cc1)NC(=O)[C@H](CO)NC(=O)[C@H](Cc1c[nH]c2ccccc12)NC(=O)[C@H](Cc1cnc[nH]1)NC(=O)[C@@H]1CCC(=O)N1)C(=O)N[C@@H](CCCN=C(N)N)C(=O)N1CCC[C@H]1C(=O)NCC(N)=O` (stereo in doubt), the Potency entry was “inactive”.

On to `OCCCCC(O)CO` (stereo not given), for which the Potency entry was “inactive”.

As for `O=C(CCNNC(=O)c1ccncc1)NCc1ccccc1`, the Potency entry was “inactive”.

For `CCOC(=O)[C@H](CCc1ccccc1)N[C@@H](C)C(=O)N1C(=O)N(C)C[C@H]1C(=O)O`, the Potency entry was “inactive”.

Turning to `O=C(NCC(O)CO)c1c(I)c(C(=O)NCC(O)CO)c(I)c(N(CCO)C(=O)CO)c1I` (stereo not given), the Potency result was “inactive”.

With `CCOc1cc(NC(C)=O)ccc1C(=O)OC`, the Potency result was “inactive”.

As for `CCOC(=O)/C=C/c1ccccc1`, the Potency entry was “inactive”.

As for `CC(=O)Nc1cccc(C)c1`, the Potency entry is “inactive”.

Regarding `CCCCCCCC/C=C\CCCCCCCC(=O)OCCCC`, the Potency entry was “inactive”.

On to `O=C(OCc1ccccc1)C(=O)OCc1ccccc1`, for which the Potency entry was “inactive”.

As to `C=CC(OCC)OCC`, the Potency result is “inactive”.

As for `Oc1cn2c(n1)Nc1ccc(Cl)c(Cl)c1C2`, the Potency result was “inactive”.

On to `BrCc1cccc(Oc2ccccc2)c1`, for which the Potency result was “inactive”.

Take `OCCC(F)(F)C(F)(F)C(F)(F)C(F)(F)C(F)(F)C(F)(F)C(F)(F)C(F)(F)F`: the Potency entry was “inactive”.

As for `CC(C)(C)NC(N)=O`, the Potency entry was “inactive”.

Take `CCCCCCCCCC(C)=O`: the Potency result was “inactive”.

On to `CCC(CC)CO`, for which the Potency entry is “inactive”.

Turning to `CCCOC(OCCC)OCCC`, the Potency entry was “inactive”.

`CC(C)CC(C)CC(C)CC(C)COC(=O)c1ccccc1C(=O)OCC(C)CC(C)CC(C)CC(C)C` (stereo not given): the Potency result is “inactive”.

Consider `O=S(=O)(O)c1ccc2cc(O)c(S(=O)(=O)O)cc2c1`, for which the Potency entry was “inactive”.

Turning to `ClCCCl`, the Potency entry was “inactive”.

Turning to `Nc1ccc([N+](=O)[O-])c(N)c1`, the Potency entry was “inactive”.

For `CCC(C=O)CC`, the Potency entry is “inactive”.

With `Cc1ccsc1/C=C/C1=NCCCN1C`, the Potency result is “inactive”.

With `CC(C)(C)c1n[nH]c(=S)n(N)c1=O`, the Potency entry is “inactive”.

With `c1ccc2nccnc2c1`, the Potency entry was “inactive”.

Turning to `Cc1cccc2nccnc12`, the Potency result is “inactive”.

As for `CCCCCCN`, the Potency entry is “inactive”.

As to `COC(=O)CCCCCCCC(=O)OC`, the Potency result is “inactive”.

Regarding `O=C(O)c1ccc(Cl)cc1Cl`, the Potency result is “inactive”.

Consider `COc1cc(NS(=O)(=O)c2ccc(N)cc2)nc(OC)n1`, for which the Potency entry is “inactive”.

As for `CCC(C)(CCC(C)C)C(=O)O` (stereo not given), the Potency entry is “inactive”.

In the case of `C#CC(C)N(C)C(=O)Nc1ccc(Cl)cc1` (stereo not given), the Potency result is “inactive”.

In the case of `CC(C)(C)c1cc(CCC(=O)NN)cc(C(C)(C)C)c1O`, the Potency result was “inactive”.

On to `O=C(NCCN1CCOCC1)c1ccc(Cl)cc1`, for which the Potency result was “inactive”.
